# Screens from PubChem BioAssay.
# sEH act: soluble epoxide hydrolase activators, primary screen, biochemical, human sEH. purified human sEH enzymatic activity, activator screen. activation, % at 2 µM. 91,000 tested, 0.04% active. AID 717, 2007; in the data active = activation above about 37%
# CYP2C19 inh: blockers of cytochrome P450 2C19 activity – biochemical, luminescence, ADME assay, primary screen | P33261 | inhibition, % at 5 µM | AID 778, 2007 | CYP2C19 Supersomes, luciferin-H EGE luminescence, 30 min | 96,000 tested, 21% active;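 active = CYP2C19 inhibition above a set limit at 5 µM in the primary screen, cut at about 50% in these data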;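 note: plate controls were negative control wells for no effect and 2.5 mM tranylcypromine positive control for full effect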
# Target sequence (P33261 whole entry, looked up): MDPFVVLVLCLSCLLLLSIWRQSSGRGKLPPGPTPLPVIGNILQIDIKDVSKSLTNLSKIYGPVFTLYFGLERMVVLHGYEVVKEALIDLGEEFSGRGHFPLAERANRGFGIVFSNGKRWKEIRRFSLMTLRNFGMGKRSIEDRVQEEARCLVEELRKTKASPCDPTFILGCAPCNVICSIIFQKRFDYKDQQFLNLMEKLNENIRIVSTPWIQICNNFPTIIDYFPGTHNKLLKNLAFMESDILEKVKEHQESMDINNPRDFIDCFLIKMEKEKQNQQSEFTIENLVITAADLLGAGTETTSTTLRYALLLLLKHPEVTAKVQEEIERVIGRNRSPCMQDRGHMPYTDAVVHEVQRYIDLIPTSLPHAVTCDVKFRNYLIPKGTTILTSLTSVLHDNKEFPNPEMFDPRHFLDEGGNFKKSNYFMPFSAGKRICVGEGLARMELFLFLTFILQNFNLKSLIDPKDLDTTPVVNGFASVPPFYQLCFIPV
# CYP2C9 inhib: blockers of cytochrome P450 2C9 activity – biochemical, luminescence, ADME assay, primary screen | P11712 | CYP2C9 Supersomes, luciferin-H conversion | inhibition, % at 5 µM | 96,000 tested, 20% active;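 active = blocking of liver enzyme CYP2C9 beyond about 50% at 5 µM, limit read from the data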
# CYP2C9 activ: human CYP2C9 activators, primary screen, biochemical, luminescence | Cytochrome P450 2C9 (Homo sapiens), P11712 | recombinant CYP2C9, luciferin-H conversion; active compounds read high; factor 1 = untreated enzyme, 0 = blocked | activation factor at 5 µM | 96,000 tested, 1.4% active;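 active = activation factor of 2 or more for CYP2C9 at a 5 µM dose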;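 note: 0 = sulfaphenazole-blocked wells and 1 = vehicle-only wells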
# sEH inh: soluble epoxide hydrolase inhibitors, primary screen, biochemical, human sEH; recombinant human sEH enzymatic activity assay; inhibition, % at 2 µM; 91,000 tested, 0.34% active; in the data active = inhibition above about 80%
# CYP2C19 act: human CYP2C19 activators, primary screen, biochemical, luminescence; Cytochrome P450 2C19 (Homo sapiens), P33261; recombinant CYP2C19, luciferin-H EGE luminescence; active compounds read high; 0 = fully inhibited enzyme, 1 = untreated enzyme; activation factor at 5 µM; 96,000 tested, under 10 active;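 active = activation factor of at least 2 at 5 µM in the primary screen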;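 note: 0 = wells with 2.5 mM tranylcypromine and 1 = vehicle-only wells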
# * marks the source's active call; other numbers are inactive results; . = not tested or not shown. Shown are actives, neighbours in structure and some others; about 27% of the full set was active somewhere.
SMILES,sEH act,CYP2C19 inh,CYP2C9 inhib,CYP2C9 activ,sEH inh,CYP2C19 act
COc1cccc(-n2c(=O)[nH]cc(C(=O)Nc3ccc(NC(C)=O)cc3)c2=O)c1,2,3,5,0.9,2,1
CC(=O)C1=C(O)C(=O)N(CCCCCC(=O)O)C1c1ccc(N(C)C)cc1 (stereo not drawn),18,-2,-10,1.1,-14,1
Cc1cccc(-n2c(SCC(=O)Nc3ccc4c(c3)OCO4)nnc2-c2ccoc2C)c1,1,1,8,0.9,0,1
O=C(Cn1nc(Cc2ccncc2)c2ccccc2c1=O)N1CCc2ccccc2C1,9,88*,80*,0.2,-10,0.1
COC(=O)C1(CCSC)NC(c2ccco2)C2C(=O)N(C)C(=O)C21 (stereo not drawn),9,60*,-6,1.1,-9,0.4
CCN(CC)S(=O)(=O)c1ccc(S(=O)(=O)Nc2ccc(C(=O)N3CCCC3)cc2)cc1,12,51*,99*,0,-13,0.5
OC(COCC1COc2ccccc2O1)CN1CCN(c2ccccc2F)CC1 (stereo not drawn),47*,8,0,1,-48,0.9
CCOC(=O)C1=C(N)Oc2cc(C)n(C)c(=O)c2C1c1ccncc1 (stereo not drawn),.,72*,73*,0.3,.,0.3
COc1ccccc1Nc1ccc(C(=O)NC2CCCCC2)cn1,-3,24,-97,2*,2,0.8
c1ccc(CCCNc2ncccn2)cc1,-16,.,.,.,16,.
O=C(CN1C(=O)CSc2ccccc21)Nc1ccc2c(c1)OCCO2,-14,30,-118,2.2*,16,0.7
CN(CC(=O)NCc1cccc(F)c1)C(=O)c1ccco1,1,-6,-6,1.1,1,1.1
CN(NC(=O)Nc1ccc(Cl)cc1)c1ncc(C(F)(F)F)cc1Cl,-16,.,.,.,18,.
CCC(=O)Nc1ccc(C(=O)Nc2cccnc2)cc1,10,-10,2,1,-7,1.1
CCOc1cc(C2C(C(=O)OCC(C)C)=C(C)N=C3SCCC(=O)N32)ccc1OC(C)=O (stereo not drawn),.,52*,40,0.6,.,0.5
CCn1c(CNC(=O)c2cccs2)nnc1SCC(=O)Nc1ccc(Cl)cc1,3,.,.,.,-6,.
CCCCc1nc2ccccc2n1Cc1nnc2n1-c1ccccc1SC2,.,91*,92*,0.1,.,0.1
O=C(CSc1nnc(-c2ccco2)n1Cc1ccco1)Nc1ccccc1,-8,19,64*,0.4,11,0.8
COc1ccc(-n2nnc3c(SCC(=O)NCC4CCCO4)ncnc32)cc1 (stereo not drawn),-17,-3,27,0.7,20,1
O=C(CSc1nnc2c(Cl)cc(Cl)cn12)N1CCN(S(=O)(=O)c2ccccc2)CC1,-7,6,-12,1.1,8,0.9
O=C(NC1CCN(Cc2ccccc2)CC1)C1CCN(S(=O)(=O)c2cccc3cccnc23)CC1,.,-14,-187,2.9*,.,1.1
COc1ccc(C(NC(C)=O)c2ccc3cccnc3c2O)c(OC)c1 (stereo not drawn),.,58*,41,0.6,.,0.4
O=S(=O)(Nc1ccc2c(c1)OCCO2)c1ccc(Br)s1,-6,98*,96*,0,6,0
CCc1ccc(NC(=O)CSc2nnc(CC)c(CC)n2)cc1,2,64*,49,0.5,-4,0.4
O=C(NCc1ccccc1)c1c[nH]c2ccc(S(=O)(=O)Nc3ccc4c(c3)OCCO4)cc2c1=O,3,32,89*,0.1,-4,0.7
COC(=O)C1=NN(c2ccccc2)C2(S1)SC(C(C)=O)=C(C)N2c1ccccc1 (stereo not drawn),10,24,58*,0.4,-6,0.8
CC(C)C(NS(=O)(=O)c1ccc2c(c1)OCCO2)C(=O)NCCc1ccccn1 (stereo not drawn),.,32,8,0.9,.,0.7
CNc1sc(C(=O)c2cccs2)c(N)c1-c1nc2ccccc2s1,.,29,67*,0.3,.,0.7
